Data from ChEMBL document CHEMBL4513146, “CO-ADD screening of Karazin Kharkiv National University (Ukraine) compounds”.
Results with a measured potency or affinity are listed apart.

Experiments:
Klebsiella pneumoniae = details: Concentration 32 ug.mL-1;; ASSAY_TEST Inhibition of Bacterial Growth; detection method Absorption (OD600); MEDIA CAMHB; plate type 384well; NBS; CORNING #3640; time 18 hr
Candida albicans = details: Concentration 32 ug.mL-1; ASSAY_TEST Inhibition of Fungal Growth; detection method Absorption (OD530)
Cryptococcus neoformans = details: Concentration 32 ug.mL-1; ASSAY_TEST Inhibition of Fungal Growth; detection method Resazurin; Absorption (OD600-OD570); plate type 384well; NBS; CORNING #3640

Structure (SMILES)	Inhibition (Klebsiella pneumoniae) [%]	Inhibition (Candida albicans) [%]	Inhibition (Cryptococcus neoformans) [%]
Cc1ccc(-n2ccn3c(SCC(=O)c4c[nH]c5ccccc45)nnc3c2=O)cc1C	9.4	3.27	-5.1
COc1ccc(NC(=O)Cn2nc3ccc(-c4ccccc4)nn3c2=O)cc1OC	-3.16	3.57	0.88
O=C(Cn1nc2c3cc(-c4ccc(F)cc4)nn3ccn2c1=O)Nc1ccc(Br)cc1	2.07	14.76	4.1
Cc1ccc(NC(=O)Cn2nc3ccc(SC(C)(C)C)nn3c2=O)c(C)c1	14.3	1.14	-21.84
COc1ccccc1NC(=O)Cn1nc2c(SCc3ccccc3)nccn2c1=O	0.49	5.7	-17.11
COc1cccc(-n2ccn3c(SCc4ccccc4Cl)nnc3c2=O)c1	8.33	2.81	-13.51
COc1ccc(C(=O)CSc2nnc3c(=O)n(-c4ccc(F)c(F)c4)ccn23)cc1	16.31	2.03	-11.53
O=C(Cn1nc2c3c4c(sc3ncn2c1=O)CCCC4)NCc1ccc(F)cc1	9.92	15.82	-14.13
N#Cc1ccc(NC(=O)Cn2nc3c(SC4CCCCC4)nccn3c2=O)cc1	10.51	3.23	-20.35
COc1ccc(NC(=O)c2ccc3nn(CC(=O)Nc4cc(Cl)ccc4OC)c(=O)n3c2)cc1	1.5	2.28	-8.79
Cc1ccc(C)c(C(=O)CSc2nnc3c(=O)n(-c4ccc(F)c(F)c4)ccn23)c1	16.06	4.02	-10.11
COc1cccc(Oc2nccn3c(=O)n(CC(=O)Nc4ccc5c(c4)OCCO5)nc23)c1	1.41	7.65	-9.22
Cc1ccc(NC(=O)Cn2nc3c(N4CCOCC4)nccn3c2=O)cc1F	7.04	3.27	-4.33
CCCN(C)c1nccn2c(=O)n(CC(=O)Nc3ccc(Br)cc3)nc12	7.69	3.8	-7.69
Cc1cc(C)cc(N(Cc2ccccc2)S(=O)(=O)c2cccn3c(C)nnc23)c1	-0.64	2	-6.56
COc1cccc(-n2ccn3c(SCc4ccc(F)cc4)nnc3c2=O)c1	3.28	1.89	-13.93
CC(=O)c1cccc(NC(=O)CSc2nc3ccccc3n3c(C)nnc23)c1	2.18	5.91	-6.11
COc1cccc(C(=O)CSc2nnc3c(=O)n(-c4ccc(F)cc4)ccn23)c1	7.79	2.89	-4.94
Cc1ccc(NC(=O)Cn2nc3ccc(SC(C)C)nn3c2=O)c(Cl)c1	9.56	10.62	-1.74
Cc1cc(C)cc(Oc2nccn3c(=O)n(CC(=O)Nc4ccc(Cl)cc4F)nc23)c1	14.33	0.59	-7.4
CCC(C)NC(=O)CSc1nnc2c(=O)n(Cc3ccc(F)cc3)ccn12 (stereo not drawn)	6.96	1.05	-22.53

Structure (SMILES)	Inhibition (Klebsiella pneumoniae) [%]	Inhibition (Candida albicans) [%]	Inhibition (Cryptococcus neoformans) [%]
CCCc1nnc2c(=O)n(CC(=O)N3CCCc4ccccc43)c3ccccc3n12	7.45	0.04	-21.26
O=C(Cn1nc2c(Sc3ccccc3)nccn2c1=O)Nc1ccc2c(c1)OCO2	1.19	12.77	-5.13
Cc1nnc2ccc(S(=O)(=O)N(Cc3ccccc3F)c3ccc(F)c(F)c3)cn12	9.72	2.36	-9.63
Cc1cc(C)c(NC(=O)Cn2nc3ccc(SCc4ccc(Cl)cc4)nn3c2=O)c(C)c1	3.59	6.58	-25.9
Cc1ccccc1CN(c1cccc(F)c1)S(=O)(=O)c1ccc2nncn2c1	6.25	3.9	-4.05
COc1ccc(C)cc1NC(=O)Cn1nc2ccc(SC(C)(C)C)nn2c1=O	5.72	3.1	-12.69
O=C(CSc1nnc2c(=O)n(-c3ccccc3)ccn12)Nc1ccccc1F	7.24	-0.73	-14.95
Cc1cc(C)cc(Oc2nc3ccccc3n3c(=O)n(CC(=O)Nc4ccc5c(c4)OCO5)nc23)c1	6.8	46.24	-19.74
O=C(Cn1nc2c3cc(-c4ccc(Cl)cc4)nn3ccn2c1=O)NC1CCCC1	4.67	2.49	-18.35
CCc1cccc(NC(=O)Cn2nc3ccc(SC(C)C)nn3c2=O)c1	7.23	12.21	-12.08
COc1cccc(Oc2nccn3c(=O)n(CC(=O)Nc4cc(F)ccc4F)nc23)c1	3.2	5.06	-8.45
COc1cccc(Sc2nc3ccccc3n3c(=O)n(CC(=O)Nc4cccc(F)c4)nc23)c1	12.26	-1.78	-25.49
CCc1ccc(N(Cc2cccc(OC)c2)S(=O)(=O)c2cccn3c(C)nnc23)cc1	-1.7	-0.37	-7.84
CCOC(=O)c1cccc(NC(=O)CSc2nnc3ccc(C(=O)Nc4cccc(F)c4)cn23)c1	3.6	0.96	-5.2
CCOC(=O)N1CCN(C(=O)CCc2nnc3c4cc(-c5ccccc5)nn4ccn23)CC1	14.35	1.03	-14.62
Cc1nnc2c(=O)n(CC(=O)Nc3ccccc3F)c3ccccc3n12	0.65	3.67	-6.39
CCCN(C)c1nccn2c(=O)n(CC(=O)Nc3ccc(C#N)cc3)nc12	16.62	0.92	-9.74
CCc1ccc(N(Cc2cccc(Cl)c2)S(=O)(=O)c2cccn3c(C)nnc23)cc1	7.34	9.1	-5.8
CCc1nnc2c(SCC(=O)Nc3cc(Cl)ccc3C)nc3ccccc3n12	15.39	3.09	-9.04
COC(=O)c1ccccc1NC(=O)Cn1nc2c3sc(N4CCCC4)nc3ncn2c1=O	7.53	3.62	-7.62
Cc1ccc(-c2ccc3nn(CC(=O)Nc4ccc(Br)cc4)c(=O)n3n2)cc1C	12.28	10.19	-18.48

Structure (SMILES)	Inhibition (Klebsiella pneumoniae) [%]	Inhibition (Candida albicans) [%]	Inhibition (Cryptococcus neoformans) [%]
Cc1ccccc1N1CCN(c2nccn3c(=O)n(CC(=O)NCc4cc(F)cc(F)c4)nc23)CC1	4.01	0.32	-4.76
Cc1ccc(-c2cc3c4nn(CC(=O)Nc5ccc(C)c(Cl)c5)c(=O)n4ccn3n2)cc1C	10.5	8.38	-8.69
Cc1ccc(Cl)cc1NC(=O)Cn1nc2c3c4c(sc3ncn2c1=O)CCCCC4	13.99	1.16	-31.5
COc1cccc(-c2nc(CSc3nc4ccccc4n4c(C(C)C)nnc34)c(C)o2)c1OC	2.62	-0.24	-8.54
COc1cccc(NC(=O)Cn2nc3ccc(SCc4ccc(Cl)cc4)nn3c2=O)c1	6.69	11.57	-15.62
Cc1nnc2ccc(S(=O)(=O)N(Cc3cccc(F)c3)c3ccc4c(c3)OCO4)cn12	1.28	3.36	-7.24
CCc1cccc(NC(=O)CSc2nnc3c(=O)n(-c4cccc(OC)c4)ccn23)c1	7.34	13.59	-2.76
COc1cccc(NC(=O)Cn2nc3c4c5c(sc4ncn3c2=O)CCCC5)c1	10.28	6.83	-22.51
Cc1ccc(NC(=O)Cn2nc3c4cc(-c5ccc(C)c(C)c5)nn4ccn3c2=O)cc1	12.57	8.44	-14.13
COc1ccc(-c2cc3c4nn(CC(=O)Nc5cc(OC)ccc5OC)c(=O)n4ccn3n2)cc1	11.83	1.43	-25.14
CCC(Sc1nnc2c(=O)n(-c3ccc(C)c(C)c3)ccn12)C(=O)Nc1ccccc1C (stereo not drawn)	15.08	1	-9.85
O=S(=O)(c1ccc2nncn2c1)N(Cc1cc(F)cc(F)c1)c1ccc(F)c(F)c1	12.12	1.89	-12.17
CCCCOc1ccc(-c2cc3c4nnc(SCC(=O)Nc5cccc(C(C)=O)c5)n4ccn3n2)cc1	9.96	5.2	-6.36
Cc1cc(C)c(NC(=O)Cn2nc3ccc(SC4CCCCC4)nn3c2=O)c(C)c1	7.83	19.78	-14.71
O=C(Cn1nc2c(N3CCOCC3)nc3ccccc3n2c1=O)NCc1ccccc1Cl	-0.61	6.61	-3.24
O=C(Cn1nc2ccc(Sc3ccccc3)nn2c1=O)N1CCN(c2ccc(F)cc2)CC1	5.94	0.64	-5.51
NC(=O)CSc1nnc2c(=O)n(-c3ccc(F)cc3)ccn12	0.07	2.37	-6.51
CCc1ccccc1NC(=O)Cn1nc2c(Sc3ccccc3CC)nccn2c1=O	12.45	3.69	-11.06
COc1ccccc1CNC(=O)Cn1nc2c(N3CCSCC3)nccn2c1=O	3.04	3.29	-6.25
